# Hit rate of the full screen: of about 69,000 compounds, about 1,000 (1.4%) showed an effect of 50% or more. Many of the other results were omitted from the sample, so strong results are more common in it than they were.
# System: Leishmania donovani
# Test: Leishmania intramacrophage assay
# Assay type: functional, organism-based
# Set-up: scale not given: in the data most compounds retested in dose-response had high values
smiles,measurement,setting,value
Cn1cnnc1C1CCCN(C(=O)c2cc(Cl)c(Cl)n2C)C1 (stereo unspecified),Percent Effect,30 µM,16.78%
Cc1ccc(N2CCCC(NCc3ccc4c(c3)OCCO4)C2)nn1 (stereo unspecified),Percent Effect,"30.3 µM, […]",-12.27%
CCCNC(=O)CCC(=O)N1CCC(c2n[nH]c(C3CC3)n2)CC1,Percent Effect,"30.3 µM, […]",-11.33%
O=C1CCN(C(=O)NCc2ccccc2Oc2ccccc2)CCN1,Percent Effect,"30.3 µM, […]",-11.56%
COc1ccc(CN2CCn3cc(CNC(=O)CC4CC4)nc3C2)cc1.O=C(O)C(F)(F)F,Percent Effect,"30.3 µM, […]",-3.07%
CN1Cc2ccccc2CC1C(=O)N1CCN(CCS(C)(=O)=O)CC1 (stereo unspecified),Percent Effect,"30.3 µM, […]",-7.608%
COc1ccc(-c2nnsc2C(=O)N2CCC(C(N)=O)CC2)cc1,Percent Effect,"30.3 µM, […]",-2.161%
O=c1[nH]cc(N2CCOCC2)c(=O)[nH]1,Percent Effect,"30.3 µM, […]",-12.54%
O=C(O)C(F)(F)F.O=C(O)C(F)(F)F.O=c1ccc2c(n1Cc1ccncc1)CCN(Cc1ccoc1)CC2,Percent Effect,"30.3 µM, […]",7.941%
O=C(O)C(F)(F)F.O=C(O)C(F)(F)F.O=c1ccc2c(n1CCN1CCCC1)CCN(Cc1ccoc1)CC2,Percent Effect,"30 µM, 30.03 µM",45%
O=C(O)C(F)(F)F.O=C(O)C(F)(F)F.O=c1ccc2c(n1Cc1cccnc1)CCN(Cc1ccoc1)CC2,Percent Effect,"30.3 µM, […]",52.28%
CCN(CC)C(CNC(=O)c1ccnc(N(C)C)c1)c1ccsc1 (stereo unspecified),Percent Effect,"30.3 µM, […]",1.995%
Cc1ccc(NC2CCN(C(=O)CCc3c(C)noc3C)CC2)nn1,Percent Effect,30 µM,23.52%
O=C(O)c1ccccc1-c1c(-c2ccccc2)ncn1C[C@H]1CCCN1,Percent Effect,"30.3 µM, […]",31.03%
O=C(O)c1ccccc1-c1c(-c2ccccc2)ncn1CC1CCCO1 (stereo unspecified),Percent Effect,"30.3 µM, […]",-1.472%
Oc1ccc(-c2c(-c3ccccc3)ncn2C[C@H]2CCCN2)cc1,Percent Effect,"30.3 µM, […]",51.83%
CCc1ccc(C(COC)NC(=O)c2ccc(O)nc2)o1 (stereo unspecified),Percent Effect,"30.3 µM, […]",-7.414%
CCc1ccc(C(COC)NC(=O)c2ccc(NC(C)=O)cc2)o1 (stereo unspecified),Percent Effect,"30.3 µM, […]",-4.032%
CCc1ccc(C(COC)NC(=O)c2ccc(C(N)=O)cc2)o1 (stereo unspecified),Percent Effect,"30.3 µM, […]",64.18%
NC(=O)CS(=O)(=O)Cc1csc(-c2ccccc2)n1,Percent Effect,"30.3 µM, […]",15.77%
Cc1nnsc1C(=O)NCCNS(=O)(=O)c1cccs1,Percent Effect,"30.3 µM, […]",-23.26%
Cc1nc(C)n(C2CCCN(C(=O)c3sccc3C)C2)n1 (stereo unspecified),Percent Effect,30 µM,16.01%
CC(=O)NCCNC(=O)NCC1Cc2ccccc2O1 (stereo unspecified),Percent Effect,"30.3 µM, […]",52.86%
CC(C)c1noc(CCNC(=O)NCC2Cc3ccccc3O2)n1 (stereo unspecified),Percent Effect,"30.3 µM, […]",-9.19%
Cc1cc(C)c(CNC(=O)NCC2Cc3ccccc3O2)c(=O)[nH]1 (stereo unspecified),Percent Effect,"30.3 µM, […]",1.622%
NS(=O)(=O)CCNC(=O)c1cc(Br)c2c(c1)OCCO2,Percent Effect,"30.3 µM, […]",-2.46%
CC(C)CC(=O)N1C[C@@H]2CCN(c3ncccn3)C[C@@H]2C1.O=C(O)C(F)(F)F,Percent Effect,"30 µM, 30.03 µM",12.14%
CC(C)(C)c1n[nH]cc1CNC1CCC(C(F)(F)F)CC1.Cl (stereo unspecified),Percent Effect,"30.3 µM, […]",-4.401%
COCCNC(=O)[C@H]1CN(c2ncccn2)C[C@H]2OCC[C@@H]12,Percent Effect,"30.3 µM, […]",52.44%
COCCNC(=O)[C@@H]1CN(c2ncccn2)C[C@H]2OCC[C@H]21,Percent Effect,"30.3 µM, […]",9.036%
COCCNC(=O)[C@@H]1CN(c2cc(OC)ncn2)C[C@H]2OCC[C@H]21,Percent Effect,"30.3 µM, […]",7.324%
CCC1CCC(N(Cc2cc(=O)n(C)c(=O)n2C)C2CC2)CC1 (stereo unspecified),Percent Effect,"30.3 µM, […]",27.04%
CC1(C)CN(CC(F)(F)F)CCN1CC(N)=O,Percent Effect,"30.3 µM, […]",13.64%
Cc1ccc(OCCn2cnc3oc(C)c(C(=O)O)c3c2=O)cc1,Percent Effect,"30.3 µM, […]",-9.017%
Cc1noc(C(C)N2CCN(CCn3ccccc3=O)CC2)n1 (stereo unspecified),Percent Effect,"30.3 µM, […]",29.89%
CCCc1noc(C(C)N2CCN(CCn3ccccc3=O)CC2)n1 (stereo unspecified),Percent Effect,"30.3 µM, […]",52.92%
CC(c1nc(C2CC2)no1)N1CCN(CCn2ccccc2=O)CC1 (stereo unspecified),Percent Effect,"30.3 µM, […]",21.89%
Cc1nc2ccc(S(=O)(=O)Nc3c(C)nn(CC(=O)O)c3C)cc2s1,Percent Effect,"30.3 µM, […]",-9.195%
CCOC[C@@H]1CC[C@H]2[C@H](CCN2S(=O)(=O)c2ccc(F)cc2)O1,Percent Effect,"30.3 µM, […]",19.83%
CCCC(NC(=O)c1cc(C)n(C2CC2)c1C)c1nnn[nH]1 (stereo unspecified),Percent Effect,"30 µM, 30.03 µM",2.645%
CCOc1c(CNCCCn2ccnc2)cc(Cl)cc1OC.Cl.Cl,Percent Effect,"30.3 µM, […]",35.73%
CCOc1c(Cl)cc(Cl)cc1CNCCCn1ccnc1,Percent Effect,"30.3 µM, […]",67.73%
COc1ccc(Cl)cc1CNCCCn1ccnc1,Percent Effect,"30.3 µM, […]",3.119%
CCOc1ccc(Cl)cc1CNCCCn1ccnc1,Percent Effect,"30 µM, 30.03 µM",1.663%
CCn1nnc(NCc2cc(Cl)cc(Cl)c2OC)n1,Percent Effect,"30.3 µM, […]",-5.532%
COc1ccc(CN2CCC(O)(CN3CCCCC3)C2)c(C)c1 (stereo unspecified),Percent Effect,"30.3 µM, […]",67.74%
Cc1cc(F)ccc1CN1CCCC(O)(CN2CCCC2)C1 (stereo unspecified),Percent Effect,"30.3 µM, […]",37.99%
Cc1cc(F)ccc1CN1CCC(O)(CN2CCCCC2)C1 (stereo unspecified),Percent Effect,"30 µM, 30.03 µM",37.89%
CCOc1ccc(C(=O)CCC(=O)N(C)Cc2nc(C)c[nH]2)cc1C,Percent Effect,"30.3 µM, […]",-49.88%
COc1ccc(C[C@@H]2CC[C@H](CN(C)C3CCN(C)CC3)O2)cc1,Percent Effect,"30.3 µM, […]",8.587%
CCN(C)C[C@H]1CC[C@@H](Cc2ccc3c(cnn3C)c2)O1,Percent Effect,"30.3 µM, […]",-0.9976%
CN1CCC(N(C)C[C@H]2CC[C@@H](Cc3ccc4occc4c3)O2)CC1,Percent Effect,"30.3 µM, […]",87.95%
CN1CCC(N(C)C[C@H]2CC[C@@H](Cc3cccc(CO)c3)O2)CC1,Percent Effect,"30.3 µM, […]",11.6%
CN1CCC(N(C)C[C@H]2CC[C@@H](Cc3cccc(O)c3)O2)CC1,Percent Effect,"30.3 µM, […]",81.26%
CN1CCC(N(C)C[C@H]2CC[C@@H](Cc3ccc4c(cnn4C)c3)O2)CC1,Percent Effect,"30.3 µM, […]",38.58%
Cc1ccnn1CCC(=O)N1CCCC1c1cc2cccnc2[nH]1.Cl (stereo unspecified),Percent Effect,"30.3 µM, […]",-28.4%
COCCNC(=O)N1CCCCC1CNC(=O)Nc1ccccc1 (stereo unspecified),Percent Effect,"30.3 µM, […]",-22.22%
Cc1nc(CNC(=O)N(CCCO)C2CCc3ccccc32)oc1C (stereo unspecified),Percent Effect,"30.3 µM, […]",21.1%
CC(C)c1cc(C(=O)N2CC[C@@H](c3ccc4c(c3)OCO4)[C@H](O)C2)[nH]n1,Percent Effect,"30.3 µM, […]",26.43%
CCOCC1CN(Cc2cnn(C)c2)Cc2nn(C)cc21.O=C(O)C(F)(F)F (stereo unspecified),Percent Effect,"30 µM, 30.03 µM",-19.77%
Cc1nn(Cn2ccc(C(=O)N3CCCC3)n2)c(C)c1Cl,Percent Effect,"30.3 µM, […]",14.44%
Cc1nn(Cn2ccc(C(=O)N3CCCC(C)C3)n2)c(C)c1Cl (stereo unspecified),Percent Effect,"30.3 µM, […]",24.98%
Cc1nn(Cn2ccc(C(=O)N3CCC(C)CC3)n2)c(C)c1Cl,Percent Effect,"30.3 µM, […]",52.68%
Cc1cc(C(=O)NCc2cccnc2N2CCCC(O)C2)[nH]n1 (stereo unspecified),Percent Effect,"30.3 µM, […]",14.66%
CN(Cc1ccc(Br)c2cccnc12)S(C)(=O)=O,Percent Effect,"30.3 µM, […]",20.74%
O=C(NCCc1cccs1)NCC(O)c1cccc(F)c1 (stereo unspecified),Percent Effect,30 µM,0.0374%
Cc1nc(Cn2c3c(ccc2=O)CC(N)CC3)cs1 (stereo unspecified),Percent Effect,"30.3 µM, […]",24.76%
Cc1nc(Cn2c3c(ccc2=O)CC(NC(N)=O)CC3)cs1 (stereo unspecified),Percent Effect,"30.3 µM, […]",52.43%
CCCC(=O)NC1CCc2c(ccc(=O)n2Cc2csc(C)n2)C1.O=C(O)C(F)(F)F (stereo unspecified),Percent Effect,"30.3 µM, […]",38.16%
CCN1CC2(CC1=O)CN(Cc1ccncc1)CCN(C(=O)C(C)C)C2.O=C(O)C(F)(F)F.O=C(O)C(F)(F)F (stereo unspecified),Percent Effect,"30.3 µM, […]",17.44%
O=C(C[C@@H]1COC[C@H]2CN(C3CCCC3)C[C@@H]12)N1CCCCO1.O=C(O)C(F)(F)F,Percent Effect,"30.3 µM, […]",0.3497%
Cc1c[nH]c(CN(C)C(C(=O)O)c2c(F)cccc2OC(C)C)n1 (stereo unspecified),Percent Effect,"30.3 µM, […]",12.35%
CC(O)CN1CCC(CNCc2ccc(OC(F)(F)F)cc2)CC1 (stereo unspecified),Percent Effect,30 µM,89.6%
CC(O)CN1CCC(CNCc2ccccc2OC(F)(F)F)CC1 (stereo unspecified),Percent Effect,"30 µM, 30.03 µM",31.23%
CC(O)CN1CCC(CNCc2cccc(C(N)=O)c2)CC1 (stereo unspecified),Percent Effect,"30 µM, 30.03 µM",24.83%
CC(O)CN1CCC(CNCc2ccc(C#N)cc2)CC1 (stereo unspecified),Percent Effect,"30.3 µM, […]",-9.359%
CC(O)CN1CCC(CNCc2cccc(OC(C)C)c2)CC1 (stereo unspecified),Percent Effect,"30 µM, 30.03 µM",57.47%
CC(O)CN1CCC(CNCc2ccc(S(C)(=O)=O)cc2)CC1 (stereo unspecified),Percent Effect,"30 µM, 30.03 µM",29.6%
CC(O)CN1CCC(CNCc2cccc(C(F)(F)F)c2)CC1 (stereo unspecified),Percent Effect,"30.3 µM, […]",35.92%
CC(O)CN1CCC(CNCc2ccccc2C(F)(F)F)CC1 (stereo unspecified),Percent Effect,30 µM,19.95%
CC(O)CN1CCC(CNCc2cccc(OC(F)(F)F)c2)CC1 (stereo unspecified),Percent Effect,30 µM,66.17%
CC(O)CN1CCC(CNCc2cccc(Cl)c2)CC1 (stereo unspecified),Percent Effect,"30.3 µM, […]",14.58%
CC(O)CN1CCC(CNCc2cccc(Br)c2)CC1 (stereo unspecified),Percent Effect,"30 µM, 30.03 µM",61.22%
CC(O)CN1CCC(CNCc2cccc(C(=O)N(C)C)c2)CC1 (stereo unspecified),Percent Effect,"30.3 µM, […]",15.32%
COC(=O)c1cc(NCC(=O)NC(N)=O)cc(C(F)(F)F)c1,Percent Effect,"30.3 µM, […]",10.64%
C(=C\c1ccccc1)/CNCC1CCc2nncn2C1 (stereo unspecified),Percent Effect,"30.3 µM, […]",-5.474%
O=C(Nc1ccccc1F)NC1(CO)CCOCC1,Percent Effect,"30.3 µM, […]",37.09%
Cc1nc(CN2C[C@@H]3CN(C(=O)c4ccnnc4)C[C@@H]3C2=O)cs1.O=C(O)C(F)(F)F,Percent Effect,"30 µM, 30.03 µM",13.66%
CC(C)(C)n1ncc2c1CCCC2NCc1cccc2c1OCCO2 (stereo unspecified),Percent Effect,30 µM,39.91%
COc1c(CC2CC(C(=O)O)=NO2)c(Br)c2c(c1OC)OCO2 (stereo unspecified),Percent Effect,"30.3 µM, […]",9.318%
Cc1noc(CNC(=O)N2CCN(c3nc(C)c(C)s3)CC2)n1,Percent Effect,"30.3 µM, […]",0.7779%
O=C(CN1CCOC(Cn2cccn2)C1)NCc1ccco1 (stereo unspecified),Percent Effect,30 µM,30.39%
OC(CNC1CCOCC1)c1ccc(Cl)c(F)c1 (stereo unspecified),Percent Effect,"30.3 µM, […]",9.683%
CC(=O)N1CCCCC[C@@H]2[C@@H]1[C@H](c1cccc(F)c1)CN2C(=O)C1CC1,Percent Effect,"30.3 µM, […]",16.49%
Cc1nc[nH]c1-c1nccn1CCN1CCOC1=O,Percent Effect,"30.3 µM, […]",3.243%
CCOC(C)C(=O)NCCNS(C)(=O)=O (stereo unspecified),Percent Effect,"30.3 µM, […]",50.09%
CC(C)COC(C)C(=O)NCc1ccccc1 (stereo unspecified),Percent Effect,30 µM,13.02%
CC(CC(=O)NCCNS(C)(=O)=O)C1CCCCC1 (stereo unspecified),Percent Effect,"30.3 µM, […]",12.79%
CC(C)COC(C)C(=O)NCCNS(C)(=O)=O (stereo unspecified),Percent Effect,"30.3 µM, […]",50.97%
CC(C)COC(C)C(=O)NCCNC(=O)C(C)C (stereo unspecified),Percent Effect,"30.3 µM, […]",43.81%
CC(C)C(=O)NCCNC(=O)C(C)OCC(F)(F)F (stereo unspecified),Percent Effect,"30.3 µM, […]",28.18%

# — ChEMBL document CHEMBL3988442, “University of Dundee, Small-Polar-MMV Screening Library” (2021)
